From PubChem BioAssay (NCI)
About 79,000 compounds went through this panel and 15% of them were active in at least one assay; those are over-represented in the sample as a whole. Activity calls are given as the source filed them. Rule as the data show it: active = growth inhibition above about 70%; inactive = the rest.

What was measured:
[1] = NCI Yeast Anticancer Drug Screen. Data for the rad52 strain (AID 147);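 also: 0% = growth of vehicle-treated control cultures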; settings: S. cerevisiae rad52 mutant growth inhibition, active compounds read high
Procedure, shortened: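 Inhibition of yeast growth, referenced to vehicle controls, was the measured output for a strain with defective DNA damage repair.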

[2] = NCI Yeast Anticancer Drug Screen. Data for the wt1 strain (AID 149);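 also: 0% = growth of vehicle-treated wt1 cultures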; settings: S. cerevisiae wt1 strain (SPY 50644) growth inhibition, active compounds read high
Procedure, shortened: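 Measured: growth of wt1 yeast under compound versus vehicle treatment, reported as inhibition.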

[3] = NCI Yeast Anticancer Drug Screen. Data for the rad50EPP+ strain (AID 151);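 also: 0% = growth of vehicle-treated control cultures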; settings: S. cerevisiae rad50 mutant strain, active compounds read high
Procedure, shortened: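 Genetically defined yeast (rad50EPP+, DNA damage repair alteration) is grown with compound, and inhibition of growth is expressed relative to vehicle-treated controls.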

[4] = NCI Yeast Anticancer Drug Screen. Data for the mgt1 strain (AID 153); settings: S. cerevisiae mgt1 mutant growth inhibition, active compounds read high
Procedure, shortened: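 In the mgt1 strain, test compounds were added and growth inhibition was determined relative to vehicle-treated controls.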

[5] = NCI Yeast Anticancer Drug Screen. Data for the rad50 strain (AID 155);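 also: 0% = growth of vehicle-only cultures of the same strain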; settings: S. cerevisiae rad50 strain growth inhibition, active compounds read high
Procedure, shortened: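 Growth of the mutant yeast was measured after compound exposure and referenced to vehicle-treated cultures.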

[6] = NCI Yeast Anticancer Drug Screen. Data for the mec2-1 strain (AID 157); settings: S. cerevisiae mec2-1 strain, active compounds read high
Procedure, shortened: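 Each compound was tested on mec2-1 yeast, a strain altered in DNA damage repair or cell cycle control. Growth inhibition is reported relative to vehicle.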

[7] = NCI Yeast Anticancer Drug Screen. Data for the rad14 strain (AID 159);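 also: 0% = growth of vehicle-treated control cultures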; settings: S. cerevisiae rad14 strain growth inhibition, active compounds read high
Procedure, shortened: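 Here, inhibition of yeast growth was measured after compound exposure, using a strain with a genetic defect in DNA damage repair and vehicle-treated cultures as the reference.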

[8] = NCI Yeast Anticancer Drug Screen. Data for the sgs1 mgt1 strain (AID 161);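 also: 0% = growth of cultures given vehicle only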; settings: S. cerevisiae sgs1 mgt1 strain, active compounds read high
Procedure, shortened: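 Mutant yeast exposed to compound; growth scored against vehicle-only wells.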

[9] = NCI Yeast Anticancer Drug Screen. Data for the CLN2oe strain (AID 163);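 also: 0% = growth of vehicle-only control cultures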; settings: S. cerevisiae CLN2oe strain, active compounds read high
Procedure, shortened: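 First, the altered yeast strain was treated with each compound; second, its growth was measured; finally, inhibition was derived by comparison with vehicle controls.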

[10] = NCI Yeast Anticancer Drug Screen. Data for the cln2 rad14 strain (AID 165);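 also: 0% = growth equal to vehicle treated cultures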; settings: S. cerevisiae cln2 rad14 strain, active compounds read high
Procedure, shortened: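 Test compounds were added to cln2 rad14 yeast cultures; inhibition of growth was then determined by comparison with vehicle treatment.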

[11] = NCI Yeast Anticancer Drug Screen. Data for the bub3 strain (AID 167); settings: S. cerevisiae bub3 mutant strain, active compounds read high
Procedure, shortened: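 Whole-cell yeast assay. The mutant strain was incubated with compounds, and growth inhibition was determined by comparison with vehicle-treated cells.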

[12] = NCI Yeast Anticancer Drug Screen. Data for the wt2 strain (AID 169);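 also: 0% = growth of vehicle-treated yeast cultures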; settings: S. cerevisiae wt2 strain growth inhibition, active compounds read high
Procedure, shortened: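 The panel's yeast strains carry defined changes in DNA repair or cell cycle genes. Each strain is grown with compound, and growth loss is scored relative to vehicle.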

[13] = NCI Yeast Anticancer Drug Screen. Data for the mlh1 strain (AID 171);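 also: 0% = growth of vehicle-treated control cultures of the same strain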; settings: S. cerevisiae mlh1 strain growth inhibition, active compounds read high
Procedure, shortened: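 Inhibition values reflect reduced yeast growth in the presence of compound, referenced to vehicle controls, using a strain chosen for its alteration in DNA repair or cell cycle control.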

[14] = NCI Yeast Anticancer Drug Screen. Data for the sgs1 strain (AID 173);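 also: 0% = growth of vehicle-only control cultures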; settings: S. cerevisiae sgs1 mutant, active compounds read high
Procedure, shortened: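 Vehicle-treated cultures served as reference for growth inhibition of a yeast strain altered in DNA damage repair or cell cycle control after compound exposure.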

[15] = NCI Yeast Anticancer Drug Screen. Data for the mlh1 rad18 strain (AID 175); settings: S. cerevisiae mlh1 rad18 strain growth inhibition, active compounds read high
Procedure, shortened: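 Inhibition values reflect reduced growth of mutant yeast versus vehicle-treated controls following compound exposure; the mutations affect DNA damage repair.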

[16] = at 5.0 µM (retest, dose inferred, filed as 0.5)
[17] = at 50.0 µM (retest, dose inferred, filed as 5.0)

Measured: growth inhibition

CCC(=O)C1=C(O)c2cc(OC)ccc2CC1C(=O)OC (stereo unspecified)
active: [3]; at 33.0 µM 73% | [3]; at 100.0 µM 86% | [5]; [17] 73% | [8]; [17] 89% | [11]; [17] 78% | [15]; [17] 90%
inactive: [1]; at 1.2 µM -1% | [1]; at 3.7 µM 2% | [1]; at 11.0 µM 7% | [1]; at 33.0 µM 16% | [1]; at 100.0 µM 43% | [2]; at 1.2 µM 0% | [2]; at 3.7 µM 5% | [2]; at 11.0 µM 4% | [2]; at 33.0 µM 6% | [2]; at 100.0 µM 19% | [3]; at 1.2 µM 2% | [3]; at 3.7 µM 6% | [3]; at 11.0 µM 43% | [4]; at 1.2 µM -2% | [4]; at 3.7 µM -1% | [4]; at 11.0 µM 4% | [4]; at 33.0 µM 10% | [4]; at 100.0 µM 19% | [5]; at 1.2 µM -1% | [5]; at 3.7 µM -1% | [5]; [16] -9% | [5]; at 11.0 µM 6% | [5]; at 33.0 µM 4% | [5]; at 50.0 µM 13.1% | [5]; at 100.0 µM 28% | [6]; at 1.2 µM -1% | [6]; at 3.7 µM -4% | [6]; [16] -5% | [6]; at 11.0 µM -1% | [6]; at 33.0 µM 13% | [6]; [17] -1% | [6]; at 50.0 µM 13.2% | [6]; at 100.0 µM 35% | [7]; at 1.2 µM 2% | [7]; at 3.7 µM 6% | [7]; at 11.0 µM 11% | [7]; at 33.0 µM 19% | [7]; at 100.0 µM 35% | [8]; [16] -3% | [8]; at 50.0 µM 24% | [9]; at 1.2 µM -7% | [9]; at 3.7 µM -8% | [9]; at 11.0 µM 2% | [9]; at 33.0 µM 10% | [9]; at 100.0 µM 21% | [10]; [16] -5% | [10]; [17] 20% | [10]; at 50.0 µM 4.75% | [11]; at 1.2 µM -7% | [11]; at 3.7 µM -8% | [11]; [16] 7% | [11]; at 11.0 µM -9% | [11]; at 33.0 µM 2% | [11]; at 50.0 µM 38.9% | [11]; at 100.0 µM 15% | [12]; at 1.2 µM -2% | [12]; at 3.7 µM 3% | [12]; at 11.0 µM 8% | [12]; at 33.0 µM 14% | [12]; at 100.0 µM 30% | [13]; at 1.2 µM -5% | [13]; at 3.7 µM -1% | [13]; at 11.0 µM 2% | [13]; at 33.0 µM 10% | [13]; at 100.0 µM 26% | [14]; at 1.2 µM -1% | [14]; at 3.7 µM -1% | [14]; at 11.0 µM 4% | [14]; at 33.0 µM 18% | [14]; at 100.0 µM 37% | [15]; [16] 16% | [15]; at 50.0 µM 31.4%

O=[N+]([O-])c1ccc(S(=O)(=O)Cc2ccccc2)c([N+](=O)[O-])c1
active: [1]; at 33.0 µM 89% | [1]; at 100.0 µM 99% | [2]; at 33.0 µM 88% | [2]; at 100.0 µM 99% | [3]; at 11.0 µM 87% | [3]; at 33.0 µM 97% | [3]; at 100.0 µM 97% | [4]; at 33.0 µM 98% | [4]; at 100.0 µM 99% | [5]; at 33.0 µM 87% | [5]; [17] 100% | [5]; at 50.0 µM 99.5% | [5]; at 100.0 µM 98% | [6]; at 33.0 µM 96% | [6]; [17] 100% | [6]; at 50.0 µM 99.8% | [6]; at 100.0 µM 99% | [7]; at 33.0 µM 74% | [7]; at 100.0 µM 99% | [8]; [17] 100% | [8]; at 50.0 µM 99.5% | [9]; at 100.0 µM 95% | [10]; [17] 99% | [10]; at 50.0 µM 98.6% | [11]; at 33.0 µM 85% | [11]; [17] 99% | [11]; at 50.0 µM 99.4% | [11]; at 100.0 µM 95% | [12]; at 33.0 µM 98% | [12]; at 100.0 µM 98% | [13]; at 33.0 µM 93% | [13]; at 100.0 µM 99% | [14]; at 33.0 µM 98% | [14]; at 100.0 µM 99% | [15]; [17] 100% | [15]; at 50.0 µM 99.4%
inactive: [1]; at 1.2 µM 6% | [1]; at 3.7 µM 17% | [1]; at 11.0 µM 47% | [2]; at 1.2 µM 6% | [2]; at 3.7 µM 9% | [2]; at 11.0 µM 24% | [3]; at 1.2 µM 36% | [3]; at 3.7 µM 67% | [4]; at 1.2 µM 10% | [4]; at 3.7 µM 14% | [4]; at 11.0 µM 35% | [5]; at 1.2 µM 9% | [5]; at 3.7 µM 14% | [5]; [16] 65% | [5]; at 11.0 µM 41% | [6]; at 1.2 µM 12% | [6]; at 3.7 µM 18% | [6]; [16] 31% | [6]; at 11.0 µM 39% | [7]; at 1.2 µM 7% | [7]; at 3.7 µM 10% | [7]; at 11.0 µM 22% | [8]; [16] 46% | [9]; at 1.2 µM -1% | [9]; at 3.7 µM 7% | [9]; at 11.0 µM 21% | [9]; at 33.0 µM 61% | [10]; [16] 7% | [11]; at 1.2 µM 1% | [11]; at 3.7 µM 6% | [11]; [16] 56% | [11]; at 11.0 µM 44% | [12]; at 1.2 µM 7% | [12]; at 3.7 µM 15% | [12]; at 11.0 µM 37% | [13]; at 1.2 µM 9% | [13]; at 3.7 µM 17% | [13]; at 11.0 µM 35% | [14]; at 1.2 µM 16% | [14]; at 3.7 µM 30% | [14]; at 11.0 µM 65% | [15]; [16] 65%
